The list is not random: actives were taken first. Their share in the collection is about 2.2%.
CHT block: inhibitors of human choline transporter CHT; High affinity choline transporter 1 (Homo sapiens), Q9GZV3; B-score at 10 µM; 310,000 tested, 0.86% active; CHT-expressing cells, membrane potential dye, choline response; stronger effect = lower value;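 active = B-score over 3 SD under the library average, and starting fluorescence ratio not unusually high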;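 also: choline stimulus applied at its EC90 after an EC20 pre-addition; B-score computed on integrated fluorescence ratio after choline addition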
Target sequence (Q9GZV3 whole entry, looked up): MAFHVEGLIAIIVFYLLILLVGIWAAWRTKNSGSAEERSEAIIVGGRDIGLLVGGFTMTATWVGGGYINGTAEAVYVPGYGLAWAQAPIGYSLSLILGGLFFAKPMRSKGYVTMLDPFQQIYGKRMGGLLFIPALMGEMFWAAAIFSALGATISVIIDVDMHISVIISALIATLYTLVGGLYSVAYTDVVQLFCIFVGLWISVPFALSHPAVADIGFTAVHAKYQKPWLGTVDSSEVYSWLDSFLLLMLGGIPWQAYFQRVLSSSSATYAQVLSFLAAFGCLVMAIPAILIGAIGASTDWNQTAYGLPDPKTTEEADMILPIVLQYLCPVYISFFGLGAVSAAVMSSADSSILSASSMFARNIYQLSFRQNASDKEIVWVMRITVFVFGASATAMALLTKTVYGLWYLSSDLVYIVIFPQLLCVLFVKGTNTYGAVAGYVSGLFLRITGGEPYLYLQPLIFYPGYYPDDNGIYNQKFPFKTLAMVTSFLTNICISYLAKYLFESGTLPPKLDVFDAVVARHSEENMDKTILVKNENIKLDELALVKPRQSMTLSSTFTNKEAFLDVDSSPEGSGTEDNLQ
VLA-4 inh: inhibition in human VLA-4 binding assay, primary screen, VLA-4 allosteric modulator project, MLPCN library, flow cytometry, VLA-4 expressing cells | ligand binding flow cytometry | AID 2557, 2010 | 330,000 tested, 0.2% active | inhibition, % (about 7 µM as worked out from the volumes in the protocol); in the data active = inhibition above about 50%
AI-2 QS modul: Vibrio harveyi AI-2 quorum sensing modulators, primary screen, JMH597 strain, luminescence/OD600 ratio. Vibrio harveyi JMH597 AI-2 luminescence/OD600 ratio, 9 h; stronger effect = lower value; strain lacks LuxN and CqsS sensors; 0 = neutral-control median. activity change, % at 7.5 µM. 300,000 tested, 0.4% active; in the data active = activity change below about -75%, passing the limit was not always enough; inconclusive = no clear call, values can overlap the other calls;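 also: luminescence divided by OD600 gain over 9 h not by final OD600 alone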
HIF act: HIF pathway transcriptional activators, primary screen, cell-based, U2OS HRE-luciferase, luminescence. U2OS HRE-luciferase reporter; normalized: DMSO 0%, desferrioxamine 100%. activation, % at 7.5 µM (by protocol). 300,000 tested, 0.32% active;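 active = mean activation of at least 10% of the iron chelator positive control signal, with at least half of replicates also reaching 10%; inconclusive = mean and replicate majority disagree about reaching 10%; inactive = mean and most replicates under 10%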
CHT allo act: CHT positive allosteric modulators, primary screen, cell-based, membrane potential dye, choline EC20. B-score at 10 µM. CHT-expressing cells; stronger effect = higher value; LV-AA mutant CHT in HEK293 cells. 310,000 tested, 0.49% active. High affinity choline transporter 1 (Homo sapiens), Q9GZV3;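 active = initial fluorescence not abnormally high and integrated response B-score, plate-corrected, over 3 SD above library mean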
Platelet DG rel: inhibitors of platelet dense granule secretion, primary screen, cell-based, MLPCN, human platelets; human platelet-rich plasma, SFLLRN dense granule ATP release, luminescence; inhibition, %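 (compounds screened at 7.5 µM in platelet-rich plasma)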; 300,000 tested, 0.22% active;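 active = mean replicate score, as percent of positive control, at or above 50; inconclusive = mean below 50 but at least one replicate at or above 50; inactive = mean and every replicate below 50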
Numbers stand for hits; – = inactive; ? = inconclusive; · = no result given.

SMILES | CHT block | VLA-4 inh | AI-2 QS modul | HIF act | CHT allo act | Platelet DG rel
O=C(COc1ncnc2ccccc12)Nc1ccc(S(=O)(=O)N2CCOCC2)cc1 | – | – | -92 | – | – | –
CCOC(=O)[C@@H]1[C@H]2COc3cc(OC)ccc3[C@@H]2N2C(=O)N(c3ccc(F)cc3)C(=O)[C@@]12C | · | – | · | · | · | ·
Cc1nn(CC(=O)Nc2ccc(Br)cc2F)c(=O)c2cccn12 | – | – | – | – | – | –
OCCN1CCN(CC(O)COc2ccc(Cl)cc2)CC1 (centres undefined) | – | – | – | – | – | 50
COc1ccc(/C=N/N(C)c2cc(=O)n(C)c(=O)[nH]2)cc1OC | – | – | – | – | – | 74
COc1ccc(NS(=O)(=O)c2ccc(N3C(=O)CCC3=O)cc2)cc1 | – | – | – | – | – | –
O=C(NCc1cccs1)Nc1ccc2c(c1)OCO2 | – | – | – | – | – | –
CCn1cc(C2=NC(C)CO2)c2ccccc21 (centres undefined) | – | – | – | – | – | –
c1ccc(CSc2ncn[nH]2)nc1 | – | – | – | – | – | –
CN(C)c1ccc(N=Nc2nc3ccccc3n2C)cc1 | – | – | – | – | – | 181.8
O=C(NCCc1ccccc1)C(=S)N1CCCCC1 | – | – | – | – | – | –
O=C(N/N=C\c1c(O)ccc2ccccc12)c1ccc(Cn2cccn2)o1 | – | – | – | 38 | – | –
O=c1c2cc(Cl)ccc2nc(-c2ccc(Cl)c(Cl)c2)n1O | -7 | – | – | – | – | –
O=C(/C=C/c1ccc(O)c(O)c1)c1ccccc1O | – | – | – | – | – | 70
CCOC(=O)C(=CNc1cc(OC)ccc1-n1cccc1)C(=O)OCC | – | – | – | – | – | –
CCN1CCN(CCCOc2ccc(-c3ccccc3)cc2)CC1 | – | – | – | 59.6 | – | –
Cc1cccc(N2CCN(c3ccc(N4C(=O)CCCC4=O)cc3[N+](=O)[O-])CC2C)c1 (centres undefined) | – | – | – | 79 | – | –
COc1ccccc1C(CNC(=O)c1ccc(NS(=O)(=O)c2ccc(F)c(C)c2)cc1)N1CCCC1 (centres undefined) | – | – | – | – | – | –
Cc1ccc(NS(=O)(=O)c2ccc(C(=O)N3CC(C)CC(C)C3)cc2)cc1 (centres undefined) | – | – | – | – | 10.4 | –
O=C(CSc1nnnn1-c1ccc(O)cc1)c1cc2ccccc2o1 | – | – | -77 | – | – | –
CCCCOc1ccc(-c2cc(C(=O)NNC(=S)NCC)c3ccccc3n2)cc1 | – | – | – | – | – | 77
COC(=O)c1cn(CC(=O)NC2CCCCC2)c2ccccc12 | – | – | – | – | – | –
CN(C(=O)Cn1nnc(-c2cccc(C(F)(F)F)c2)n1)C1CCCCC1 | – | – | – | – | – | 70
O=c1ccc2[n+]([O-])c3ccc(O)cc3oc-2c1 | · | · | -418 | – | · | –
Cc1cc(NC(=O)C(C)SCC(=O)Nc2nc3c(F)cc(F)cc3s2)no1 (centres undefined) | · | – | · | · | · | ·
SMILES | CHT block | VLA-4 inh | AI-2 QS modul | HIF act | CHT allo act | Platelet DG rel
COc1ccccc1N1CCN(Cc2ccc(O)c3ncccc23)CC1 | – | – | – | 27 | – | –
NN/C(=C\[N+](=O)[O-])Nc1ccc(Cl)cc1 | – | – | – | – | – | –
O=C(CN(c1cccc([N+](=O)[O-])c1)S(=O)(=O)c1ccccc1)NCc1ccccc1 | – | – | – | – | – | 57
CCC(=O)NC(c1cccs1)c1cc([N+](=O)[O-])c2cccnc2c1O (centres undefined) | – | – | – | – | – | –
CCOC(=O)N1CCC(N2C(=O)c3ccccc3C2Nc2cc(OC)c(OC)c(OC)c2)CC1 (centres undefined) | – | – | – | – | – | 64
Cc1ccc(N2CCCC2=O)cc1S(=O)(=O)N1CCOCC1 | – | – | – | – | – | –
CCOc1cc(/C=N/NC(=O)N/N=C/c2ccc(O)c(OCC)c2)ccc1O | – | – | – | – | – | 58
CCC1Oc2ccccc2N(CC(=O)Nc2ccccc2OC)C1=O (centres undefined) | – | – | – | 225 | – | –
CCOc1ccc(N2C(=O)C(=O)/C(=C(/O)c3ccccc3)C2c2ccccc2[N+](=O)[O-])cc1 (centres undefined) | – | – | – | – | – | –
CCOC(=O)c1c(C)[nH]c(C(=O)OCC(=O)NCc2ccc(OC)c(OC)c2)c1C | · | – | · | · | · | ·
CN1CCN(CCCOc2ccc(-c3ccccc3)cc2)CC1 | – | – | – | – | – | –
COc1ccccc1/C=N/Nc1nccnc1Cl | – | – | – | – | – | 67.5
O=C(ONC1=NCCCCC1)c1ccc(Cl)cc1 | – | – | – | – | – | –
Cc1ccc2[nH]c3c(Cl)ncnc3c2c1 | – | – | – | – | – | –
Oc1ccc(/C=N/Nc2ccc(C(F)(F)F)cn2)c(O)c1 | – | – | – | 14.8 | – | –
COC(=O)[C@]1(Cc2ccccc2)N[C@H](CN(C)C(=O)Nc2ccc(OC)cc2)[C@@H]2C(=O)N(C)C(=O)[C@@H]21 | · | – | · | · | · | ·
COc1ccc(CNC(=S)N/N=C/c2ccc(O)c(OC)c2)cc1 | – | – | – | 20 | – | –
Cc1ccc(NC(=O)Cc2ccccc2)c(C)c1 | – | – | – | – | – | –
O=Cc1cc(N=Nc2ccccc2Cl)ccc1O | – | – | – | 17 | – | –
O=C(COC(=O)c1ccc([N+](=O)[O-])o1)NCc1ccc2c(c1)OCO2 | · | – | · | · | · | ·
CC(=O)c1ccc(NC(=O)c2ccn[nH]2)cc1 | – | – | – | – | – | 50
Cc1[nH]cnc1C(=O)N/N=C/c1c(Cl)cccc1Cl | – | – | – | – | – | 72.0
C[C@H]1CN([C@@H](C)CO)C(=O)Cc2cc(NS(=O)(=O)c3cccs3)ccc2O[C@H]1CN(C)S(=O)(=O)c1cn(C)cn1 | · | – | · | · | · | ·
CCOC(=O)N1CCN(Cc2nc3c(c(=O)n(C)c(=O)n3C)n2Cc2cccc3ccccc23)CC1 | – | – | – | – | – | 73.2
C=CCOc1ccc(C2/C(=C(/O)c3ccc4c(c3)CC(C)O4)C(=O)C(=O)N2CCCN2CCOCC2)cc1 (centres undefined) | – | – | – | – | – | –
CN(C)S(=O)(=O)c1ccc(NC(=O)/C=C/c2ccccc2Cl)cc1 | – | – | -93 | – | – | –
O=C(NCC(O)c1ccc([N+](=O)[O-])cc1)C1=COCCO1 (centres undefined) | · | – | · | · | · | ·
O=C(CCc1ccccc1)NC1(Cc2ccccc2)CCN(CCCc2ccccc2)C1=O (centres undefined) | · | – | · | · | · | ·
COc1ccc(CN2CCNC(=O)C2CC(=O)N(C)CC2CCOCC2)cc1OC (centres undefined) | – | – | – | 25.8 | – | –
CN(Cc1nc(-c2cccnc2)no1)S(=O)(=O)c1ccc2ccccc2c1 | – | – | – | – | – | –
